From PubChem BioAssay AID1285 (Columbia University Molecular Screening Center, 2008)
The whole screen tested about 190,000 compounds, of which about 1,600 (0.84%) were called active. This excerpt belongs to a sample that is enriched for actives. Values without a mark were called inactive.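 Rule for the calls: active = inhibition above a set limit, derived from the sample mean plus 3 SD (cut at about 45% in these data); inconclusive = one replicate passes the limit while the other fails; inactive = the rest.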

Assay: APP 5'UTR translational reporter suppression – APP 5'UTR luciferase, SH-SY5Y cells, primary screen (AID 1285)
Settings: SH-SY5Y APP 5'UTR-luciferase reporter, luminescence; at 2 µM; active compounds read high

Compound	inhibition
Cc1cc(N2CCOCC2)nc2ccc(NC(=S)N3CCN(Cc4ccccc4)CC3)cc12	-3.7%
Nc1nonc1-c1nc2ccccc2n1Cc1ccc(F)cc1	-0.7%
COc1ccc(CS(=O)/C(Cl)=C(/Cl)C(=O)Nc2ccc(OC)nc2)cc1 (stereo not drawn)	94% (active)
COc1ccc(/C=N/Nc2nc3ccccc3c(=O)[nH]2)cc1	-92.9%
COc1cccc(/C=N/NC(=O)c2[nH]nc3c2CCc2ccccc2-3)c1O	79.7% (active)
Cc1cc(C(=O)NNC(=O)CCC2CCCCC2)c(C)o1	-4%
C/C=C/c1ccc(OCC(O)CN2CCCCCCC2)c(OC)c1 (stereo not drawn)	-39%
Cc1ccc(NC(=O)c2ccn(C(=O)Nc3ccccc3)n2)c(C)c1	-34.7%
O=C(Nc1ccc2c(c1)OCO2)c1sc2cc(Cl)ccc2c1Cl	-85%
CCOC(=O)c1ccccc1NS(=O)(=O)c1ccc(OC)cc1	-5.3%
CCOc1ccc(N2CC(C(=O)NCCN3C(=O)S/C(=C\c4cccnc4)C3=O)CC2=O)cc1 (stereo not drawn)	-6%
CSc1nc(-c2ccccc2)nc(C(Cl)Cl)n1	48.7% (active)
O=C(NCCCN1CCOCC1)c1ccc([N+](=O)[O-])cc1[N+](=O)[O-]	-18.1%
CC(=O)Nc1ccc(S(=O)(=O)N2CCN(C(=O)c3ccccc3F)CC2)cc1	94.3% (active)
O=C(OCC(=O)c1cccs1)C1=COCCO1	-41.7%
Cc1ccc(C2CC(=O)NC(SCC(=O)OCc3ccccc3)=C2C#N)o1 (stereo not drawn)	18%
CC(Oc1ccccc1)C(=O)NN1Cc2ccccc2C1=N (stereo not drawn)	-15%
O=C(NC(=S)Nc1ccc2oc(=O)ccc2c1)c1ccc(-c2cccc(Cl)c2Cl)o1	2.2%
CCOC(=O)CSc1ncc(-c2cccc(Cl)c2)cn1	-2.7%
CC(=O)N1CCN(S(=O)(=O)c2cccc(C(=O)NC3CCC(C)CC3)c2)CC1 (stereo not drawn)	2.6%
CC(=O)Nc1ccc(S(=O)(=O)N2CCSCC2)cc1	11.7%
CCCN=C1NC(=O)C(CC(=O)NCCc2ccc(OC)c(OC)c2)S1 (stereo not drawn)	74.7% (active)
C=CCc1ccc(OCC(O)CN2CCN(Cc3ccccc3)CC2)c(OC)c1 (stereo not drawn)	-8.6%
COc1ccc(O)c(C(=O)c2cnc3c(c2)c(-c2ccc(F)cc2)c(C#N)c(=O)n3C)c1	-3.8%
C/C(=N\NC(=O)c1cccnc1)c1ccc(-n2ccnc2)cc1	-7.3%
O=C(COc1ccccc1F)NC1CC1	-9.1%

Compound	inhibition
Cc1cc(N/N=C/c2ccccc2F)c2ccccc2n1	-7.2%
C/C(=N\NC(=O)Cc1ccc(F)cc1)c1ccc(F)cc1	10.7%
COc1ccc(Cl)cc1NC(=O)NC(C)C(C)(C)C (stereo not drawn)	-0.1%
Cc1oc2c(c1C(=O)N1CCOCC1)C(=O)c1ccccc1C2=O	2.1%
CCCCn1nc(C(=O)Nc2ccc(S(=O)(=O)Nc3ncccn3)cc2)c2ccccc2c1=O	-36.5%
COc1ccc(C)c(Cn2c(-c3nonc3N)nc3ccccc32)c1	90.7% (active)
CCCCC(C(=O)OCC(=O)c1ccc(OC)cc1)N1C(=O)c2ccccc2C1=O (stereo not drawn)	7.1%
Cc1ccc(-c2noc(CCC(N)=O)n2)cc1	5.2%
Cc1cccc(N2C(=O)SC(SC(=Nc3ccccc3)Nc3ccccc3)C2=O)c1 (stereo not drawn)	-14.2%
CCOC(=O)c1c(C)[nH]c(=S)c(C#N)c1-c1ccccc1	17.1%
Cc1cc2c(c(=O)n1Cc1ccco1)C(c1ccccc1)C(C#N)=C(N)O2 (stereo not drawn)	-7.5%
O=C(CSc1nc2ccc(Nc3nc(N4CCOCC4)nc(N4CCOCC4)n3)cc2s1)NCc1ccco1	-2.6%
CCOc1cc(NC(=O)CCl)c(OCC)cc1NC(C)=O	5.3%
COc1cccc2c1OCC(CN1CCN(C3CCCCC3)C(CCO)C1)=C2 (stereo not drawn)	10.6%
O=C(COc1ccc(Cl)cc1[N+](=O)[O-])N1CCCCC1	-4%
CCCC(=O)Nc1nc2ccc(NC(=O)c3c(F)c(F)c(OC)c(F)c3F)cc2s1	88.8% (active)
CC(Sc1nnnn1C)C(=O)NC(=O)NC1CCCCC1 (stereo not drawn)	-31%
O=C(NCc1ccccc1)C1=C[C@@H](c2ccc(C(F)(F)F)cc2)C[C@@H](OCc2ccc(CO)cc2)O1	-9.6%
C=CCn1c(C)cc(C2=NNC(=NCC)SC2)c1C	69.1% (active)
Clc1ccc(N/N=C/c2cccs2)nn1	-17.2%
COc1cccc(-c2nn(-c3ccccc3)cc2/C=C(\C#N)C(=O)NCCCn2ccnc2)c1	14.7%
N=c1c2c(-c3ccccc3)c(-c3ccccc3)oc2ncn1Cc1ccco1	-10.8%
O=C(Nc1ccc(N2CCOCC2)cc1)c1ccc2c(c1)OCO2	-48.7%
COC(=O)Nc1nc2ccc(Sc3ccccc3)cc2[nH]1	91.5% (active)
CCOc1cc(CNn2c(C)nnc2SCC(=O)NC(C)(C)C)ccc1OCC(=O)NC(C)(C)C	21.4%
O=C(COc1ccc(NC(=O)c2ccccc2[N+](=O)[O-])cc1)c1ccc(F)cc1	-3.2%

Compound	inhibition
Clc1ccc(CN2CCN(/N=C/c3cccnc3)CC2)cc1	-6.8%
O=C1CCCc2c1nc(-c1cccc(Cl)c1)n2O	94.3% (active)
CCn1c(CNC(=O)c2ccco2)nnc1SCC(=O)Nc1cccc(F)c1	-10%
COCCNC(=O)c1ccc(-n2c(SCc3cccnc3)nc3ccccc3c2=O)cc1	-4.3%
Cc1cccc(N2CCN(c3ccc(C(N)=O)cc3[N+](=O)[O-])CC2)c1C	-15.7%
COc1cccc(/C=N/Nc2ncc(C(F)(F)F)cc2Cl)c1O	80.5% (active)
N#C/C(C(=O)N1CCOCC1)=C1/SC(Cc2ccc(F)cc2)C(=O)N1c1ccccc1 (stereo not drawn)	56.6% (active)
COc1ccccc1/C=N\Nc1cc(C)nc(-n2nc(C)cc2C)n1	3.2%
CCN(C(=O)CSc1nc2ccccc2n1CC)C1CCS(=O)(=O)C1 (stereo not drawn)	-8%
CCOC(=O)N1CCN(C(=O)COc2ccc(Br)cc2)CC1	-13.6%
Cc1ccc(OCC(=O)N/N=C\c2ccco2)c(C)c1	-0.4%
CCN(CC)S(=O)(=O)c1ccc(N2CCCC2)c(NS(=O)(=O)c2cccs2)c1	7.7%
O=C(CCc1n[nH]c(=O)[nH]c1=O)N/N=C/c1ccc(Br)o1	-6.1%
Cc1cc(NC(=O)COC(=O)COc2ccc(Cl)cc2C)c([N+](=O)[O-])cc1C	8.7%
O=C(COC(=O)c1cnc(Cl)c(Cl)c1)NCc1ccco1	6.8%
Cc1nnc(-c2ccc(Oc3ccc(C)c(C)c3)c([N+](=O)[O-])c2)o1	11.5%
CCOC(=O)c1c(C)[nH]c(C2=NNC(=NC(C)COC)SC2)c1C (stereo not drawn)	-102%
CSc1ccc(C(=O)C2CCCN(C(=O)c3ccc(C)nc3)C2)cc1 (stereo not drawn)	-16.6%
CC(=O)Nc1nc(N(C)C)nc(N(C)C)n1	4.4%
O=C(CNC(c1ccccc1)c1ccccc1)Nc1ccc(F)cc1	-7.4%
CCN(CC)c1ccc(NC(=O)c2ccc(Cl)nc2)cc1	66.1% (active)
Cc1c(Cl)c([N+](=O)[O-])nn1Cc1ccc(C(=O)N/N=C\c2cc(Cl)ccc2O)o1	68.5% (active)
CN1CCN(C(=O)CCc2nc(-c3ccc(Cl)cc3)no2)CC1	9.1%
Cc1cc(C(C)(C)C)cc(S(=O)(=O)Nc2ccc(C(=O)O)cc2)c1C	2.7%
C[C@@H]1C[C@@H]2O[C@H]2/C=C\C=C\C(=O)Cc2c(Cl)c(O)cc(O)c2C(=O)O1	95% (active)
COc1cccc(CNCCc2c[nH]c3ccccc23)c1OCc1ccccc1F	-3.5%
